# Measurements published in ChEMBL document CHEMBL1961873, “Compounds: GSK PKIS; Assays: Nanosyn kinase panel” (2012).
# How the values were obtained:
# [1] = target: Calcium/calmodulin-dependent protein kinase type II subunit alpha (Homo sapiens) (UniProt Q9UQM7); details: at 1 µM;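 also: reported value is a mean percent inhibition of CAMK2A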
# [2] = target: Calcium/calmodulin-dependent protein kinase type II subunit delta (Homo sapiens) (UniProt Q13557); details: at 0.1 µM
# [3] = target: Calcium/calmodulin-dependent protein kinase type II subunit delta (Homo sapiens) (UniProt Q13557); details: at 1 µM
# [4] = target: T1, Calcium/calmodulin-dependent protein kinase type IV (Homo sapiens) (UniProt Q16566); details: at 0.1 µM
# T1 sequence (whole entry): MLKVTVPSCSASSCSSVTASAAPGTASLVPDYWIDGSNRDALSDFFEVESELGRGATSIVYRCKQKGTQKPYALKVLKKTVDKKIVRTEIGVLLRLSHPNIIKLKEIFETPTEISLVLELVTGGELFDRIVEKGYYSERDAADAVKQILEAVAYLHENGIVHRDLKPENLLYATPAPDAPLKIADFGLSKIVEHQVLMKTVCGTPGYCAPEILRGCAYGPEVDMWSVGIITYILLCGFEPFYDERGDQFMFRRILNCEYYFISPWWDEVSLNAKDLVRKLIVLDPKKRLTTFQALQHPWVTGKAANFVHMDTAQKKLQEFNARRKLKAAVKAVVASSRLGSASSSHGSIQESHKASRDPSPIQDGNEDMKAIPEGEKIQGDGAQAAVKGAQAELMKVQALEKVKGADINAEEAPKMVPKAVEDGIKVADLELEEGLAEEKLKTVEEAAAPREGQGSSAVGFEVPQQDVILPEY
# [5] = target: T1, Calcium/calmodulin-dependent protein kinase type IV (Homo sapiens); details: at 1 µM
# [6] = target: T2, Serine/threonine-protein kinase Chk1 (Homo sapiens) (UniProt O14757); details: at 0.1 µM
# T2 sequence (whole entry): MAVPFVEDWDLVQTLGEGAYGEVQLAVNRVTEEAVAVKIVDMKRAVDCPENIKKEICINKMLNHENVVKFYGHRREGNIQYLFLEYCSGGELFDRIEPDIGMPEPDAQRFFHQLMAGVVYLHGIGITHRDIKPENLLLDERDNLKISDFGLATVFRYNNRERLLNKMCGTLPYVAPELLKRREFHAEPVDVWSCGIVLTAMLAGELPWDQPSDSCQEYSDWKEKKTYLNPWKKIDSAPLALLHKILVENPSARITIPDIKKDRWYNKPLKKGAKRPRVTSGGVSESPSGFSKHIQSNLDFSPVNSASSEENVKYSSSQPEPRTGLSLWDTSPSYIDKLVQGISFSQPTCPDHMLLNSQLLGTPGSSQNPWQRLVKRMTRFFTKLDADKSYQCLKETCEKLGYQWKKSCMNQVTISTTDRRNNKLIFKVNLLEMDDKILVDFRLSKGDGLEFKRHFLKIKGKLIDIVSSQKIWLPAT
# [7] = target: T2, Serine/threonine-protein kinase Chk1 (Homo sapiens); details: at 1 µM
# [8] = target: Serine/threonine-protein kinase Chk2 (Homo sapiens) (UniProt O96017); details: at 0.1 µM
# [9] = target: Serine/threonine-protein kinase Chk2 (Homo sapiens) (UniProt O96017); details: at 1 µM
# [10] = target: Death-associated protein kinase 1 (Homo sapiens) (UniProt P53355); details: at 0.1 µM;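 also: reported figure is the mean inhibition of DAPK1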
# Death-associated protein kinase 1 (Homo sapiens), sequence (P53355 whole entry, looked up): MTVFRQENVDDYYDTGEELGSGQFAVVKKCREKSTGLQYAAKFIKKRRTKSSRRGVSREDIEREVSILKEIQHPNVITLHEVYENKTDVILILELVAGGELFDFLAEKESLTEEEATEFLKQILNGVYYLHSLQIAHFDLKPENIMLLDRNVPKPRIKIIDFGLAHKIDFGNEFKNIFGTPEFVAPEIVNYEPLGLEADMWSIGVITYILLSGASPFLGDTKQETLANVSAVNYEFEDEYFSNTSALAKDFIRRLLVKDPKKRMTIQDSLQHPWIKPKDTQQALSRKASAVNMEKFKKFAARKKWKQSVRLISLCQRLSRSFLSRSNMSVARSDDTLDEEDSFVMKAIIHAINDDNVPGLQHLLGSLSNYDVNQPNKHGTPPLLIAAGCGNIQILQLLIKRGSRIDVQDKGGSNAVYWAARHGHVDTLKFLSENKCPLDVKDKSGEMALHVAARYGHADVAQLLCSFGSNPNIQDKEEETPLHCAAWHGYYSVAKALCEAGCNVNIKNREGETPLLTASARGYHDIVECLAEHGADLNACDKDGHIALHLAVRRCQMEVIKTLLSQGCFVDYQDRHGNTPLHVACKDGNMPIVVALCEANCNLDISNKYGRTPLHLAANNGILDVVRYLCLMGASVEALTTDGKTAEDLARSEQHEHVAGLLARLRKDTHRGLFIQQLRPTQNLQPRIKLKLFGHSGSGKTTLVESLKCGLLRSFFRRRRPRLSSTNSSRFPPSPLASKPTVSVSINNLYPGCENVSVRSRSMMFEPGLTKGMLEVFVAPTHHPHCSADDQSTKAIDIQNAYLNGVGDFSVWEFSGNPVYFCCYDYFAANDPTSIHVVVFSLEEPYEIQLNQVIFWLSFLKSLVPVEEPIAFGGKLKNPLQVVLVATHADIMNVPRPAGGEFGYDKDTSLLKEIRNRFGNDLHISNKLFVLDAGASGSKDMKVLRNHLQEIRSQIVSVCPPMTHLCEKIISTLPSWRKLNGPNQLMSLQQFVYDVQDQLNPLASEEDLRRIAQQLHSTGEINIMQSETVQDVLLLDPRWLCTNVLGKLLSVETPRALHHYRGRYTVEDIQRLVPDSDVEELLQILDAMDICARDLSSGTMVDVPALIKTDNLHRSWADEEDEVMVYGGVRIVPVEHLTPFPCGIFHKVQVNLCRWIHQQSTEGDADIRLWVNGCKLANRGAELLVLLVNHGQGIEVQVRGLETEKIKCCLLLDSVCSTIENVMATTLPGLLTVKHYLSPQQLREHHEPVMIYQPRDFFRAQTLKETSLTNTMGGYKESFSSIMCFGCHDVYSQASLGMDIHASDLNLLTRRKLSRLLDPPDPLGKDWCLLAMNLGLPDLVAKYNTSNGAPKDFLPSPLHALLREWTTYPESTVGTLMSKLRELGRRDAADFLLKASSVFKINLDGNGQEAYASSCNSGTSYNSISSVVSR
# Calcium/calmodulin-dependent protein kinase type II subunit delta (Homo sapiens), sequence (Q13557 whole entry): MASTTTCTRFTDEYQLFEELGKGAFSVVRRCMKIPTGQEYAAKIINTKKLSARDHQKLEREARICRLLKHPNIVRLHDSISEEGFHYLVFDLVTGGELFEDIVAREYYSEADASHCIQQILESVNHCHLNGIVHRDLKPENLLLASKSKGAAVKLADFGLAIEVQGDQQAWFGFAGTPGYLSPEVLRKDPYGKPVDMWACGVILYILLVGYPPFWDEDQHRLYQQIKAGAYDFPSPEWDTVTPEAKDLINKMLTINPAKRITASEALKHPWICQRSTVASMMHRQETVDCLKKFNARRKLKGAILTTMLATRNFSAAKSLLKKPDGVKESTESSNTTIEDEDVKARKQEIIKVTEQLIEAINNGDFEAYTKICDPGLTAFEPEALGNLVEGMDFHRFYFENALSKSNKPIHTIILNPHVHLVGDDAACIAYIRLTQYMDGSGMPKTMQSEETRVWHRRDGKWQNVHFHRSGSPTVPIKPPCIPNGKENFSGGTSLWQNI
# Calcium/calmodulin-dependent protein kinase type II subunit alpha (Homo sapiens), sequence (Q9UQM7 whole entry): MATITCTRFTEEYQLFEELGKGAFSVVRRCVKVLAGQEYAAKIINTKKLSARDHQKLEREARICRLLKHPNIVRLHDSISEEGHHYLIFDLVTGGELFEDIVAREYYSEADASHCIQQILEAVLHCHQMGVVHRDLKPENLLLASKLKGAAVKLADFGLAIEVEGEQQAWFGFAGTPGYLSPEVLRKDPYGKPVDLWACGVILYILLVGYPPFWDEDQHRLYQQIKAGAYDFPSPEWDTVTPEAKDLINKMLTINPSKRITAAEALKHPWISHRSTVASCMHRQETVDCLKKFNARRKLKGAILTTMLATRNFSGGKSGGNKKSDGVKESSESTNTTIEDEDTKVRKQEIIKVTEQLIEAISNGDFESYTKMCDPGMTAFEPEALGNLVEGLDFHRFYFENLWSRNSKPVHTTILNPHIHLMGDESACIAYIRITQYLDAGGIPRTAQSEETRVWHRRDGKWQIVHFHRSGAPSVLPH
# Serine/threonine-protein kinase Chk2 (Homo sapiens), sequence (O96017 whole entry): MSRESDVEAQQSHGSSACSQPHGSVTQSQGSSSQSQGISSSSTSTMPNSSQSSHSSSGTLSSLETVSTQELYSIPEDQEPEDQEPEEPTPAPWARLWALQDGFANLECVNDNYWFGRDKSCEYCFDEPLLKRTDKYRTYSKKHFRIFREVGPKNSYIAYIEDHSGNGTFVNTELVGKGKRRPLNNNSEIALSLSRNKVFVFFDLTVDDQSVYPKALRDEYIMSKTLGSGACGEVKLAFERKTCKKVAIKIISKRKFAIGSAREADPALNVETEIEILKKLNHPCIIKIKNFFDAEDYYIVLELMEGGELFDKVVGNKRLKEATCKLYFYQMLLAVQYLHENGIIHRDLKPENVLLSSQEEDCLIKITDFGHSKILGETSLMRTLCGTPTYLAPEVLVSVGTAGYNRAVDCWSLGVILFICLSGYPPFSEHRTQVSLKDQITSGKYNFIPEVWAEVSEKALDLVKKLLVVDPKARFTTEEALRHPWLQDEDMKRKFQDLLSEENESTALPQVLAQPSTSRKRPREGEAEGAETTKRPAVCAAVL
Compound,inhibition [1],inhibition [2],inhibition [3],inhibition [4],inhibition [5],inhibition [6],inhibition [7],inhibition [8],inhibition [9],inhibition [10]
CCS(=O)(=O)c1ccc(OC)c(Nc2ncc(-c3cccc(-c4ccccc4F)c3)o2)c1,3.98%,1.21%,11.6%,1.15%,1.5%,1.03%,2.03%,-0.11%,-0.35%,-0.16%
COC(=O)Nc1nc2ccc(Sc3ccc(NC(=O)Nc4cc(C(F)(F)F)ccc4F)cc3)cc2[nH]1,4.35%,1.39%,2.79%,0.44%,1.75%,2.81%,1.17%,-0.98%,0.37%,3.64%
O=C(Nc1n[nH]c2cc(-c3cc(F)ccc3F)ccc12)C1CC1,2.68%,3.1%,25.3%,1.86%,1.99%,-0.4%,1.41%,2.67%,3.25%,-0.82%
CN(C)CCCNc1nccc(-c2c(-c3ccc(F)cc3)nn3cc(C(F)(F)F)ccc23)n1,4.26%,3.65%,4.37%,1.43%,2.27%,-3.07%,1.13%,0.82%,0.61%,0.55%
O=C(NCC1CC1)c1ccc(-c2cccc(C(=O)NC3CC3)c2)cc1,2.74%,2.24%,3.64%,0.89%,2%,-3.93%,2.12%,0.96%,0.33%,2.26%
Nc1nccc(-c2c(-c3ccc(F)cc3)ncn2C2CCC(O)CC2)n1 (stereo not given),-3.25%,-1.92%,1.53%,9.35%,-0.1%,-3.08%,0.13%,-1.95%,-1.72%,-1.1%
CCc1cccc(CC)c1/C=C/c1cncc(C(=O)NC)c1,3.51%,2.92%,2.2%,1.05%,13.9%,3.68%,2.13%,1.58%,1.85%,2.61%
Fc1ccc(-c2ncn(C3CCNCC3)c2-c2ccnc(Oc3ccc(Oc4ccccc4)cc3)n2)cc1,9.16%,3.93%,10.3%,-1.5%,4.41%,10.6%,16.4%,8.69%,13.4%,12.4%
O=C1NC(=O)C(c2cccc(Cl)c2)=C1Nc1ccc(Cl)c(C(=O)O)c1,2.06%,1.45%,4.49%,-0.36%,-0.93%,0.81%,2.22%,2.39%,3.13%,3.48%
NS(=O)(=O)c1ccc(N/N=C2\C(=O)Nc3ccc(-c4cnco4)cc32)cc1,4.17%,2.48%,16.3%,-0.57%,-0.99%,-0.45%,6.95%,0.92%,5.7%,-1.79%
O=C1Nc2ccccc2/C1=C/Nc1ccc(-n2cncn2)cc1,4.05%,2.3%,6.83%,-0.87%,-2.92%,1.77%,13.5%,3.98%,14.9%,5.75%
COc1cccc(-n2cnc3c(N/N=C/c4ccncc4)ncnc32)c1,1.18%,-1.07%,-1.61%,-2.88%,-5.3%,0.34%,0.31%,-0.94%,-0.32%,-0.67%
Fc1ccc(-c2ncn(C3CCNCC3)c2-c2ccnc(Oc3ccc4c(c3)OCO4)n2)cc1,12.6%,2.69%,3.08%,0.19%,0.41%,-3.37%,-1.58%,-2.12%,-3.43%,-1.22%
CCc1ccc(Oc2nccc(-c3c(-c4ccc(F)cc4)ncn3C3CCNCC3)n2)cc1,5.86%,4.44%,7.05%,2.89%,5.14%,4.54%,6.62%,3.02%,5.66%,4.58%
CCS(=O)(=O)c1ccc(OC)c(Nc2ncc(-c3ccccc3Cl)o2)c1,3.37%,1.45%,1.43%,2.52%,0.4%,5.3%,5.1%,-1.42%,-0.76%,4.59%
NCc1ccc(-n2c(-c3nonc3N)nc3cnccc32)cc1,7.05%,6.42%,15.2%,-0.16%,4.15%,8.32%,12.3%,2.9%,6.29%,7.02%
CCN(CC)Cc1ccc(Nc2nccc(-c3cnn4ncccc34)n2)cc1,4.21%,3.84%,14.3%,-0.37%,0.34%,1.29%,11.6%,2.5%,7.56%,2.68%

Compound,inhibition [1],inhibition [2],inhibition [3],inhibition [4],inhibition [5],inhibition [6],inhibition [7],inhibition [8],inhibition [9],inhibition [10]
c1ccc(Oc2ccc(Nc3ncc(-c4ccccc4)o3)cc2)cc1,0.18%,0.76%,0.58%,0.49%,1.32%,0.67%,1.6%,0.58%,1.05%,0.04%
Clc1ccc(CNc2nccc(-c3cnn4ncccc34)n2)cc1,4.51%,2.06%,3.21%,1.93%,1.7%,2.84%,8.27%,4.34%,6.1%,9.28%
N#Cc1ccc(Oc2nccc(-c3c(-c4ccc(F)cc4)ncn3C3CCNCC3)n2)cc1,0.01%,3.46%,5.08%,-1.84%,6.38%,1.81%,-0.27%,4.28%,4.2%,2.55%
C[C@@H](Oc1cc(-n2cnc3ccc(OC4CCN(C)CC4)cc32)sc1C(N)=O)c1ccccc1Cl,14.4%,10.2%,44.3%,-2.92%,2.05%,0.96%,7.85%,3.23%,5.06%,3.53%
FC(F)(F)c1cccc(Nc2nccc(-c3cnn4nc(-c5ccccc5)ccc34)n2)c1,-0.96%,0.96%,-1.12%,1.79%,-1.25%,3.93%,1.39%,0.57%,1.27%,3.36%
COc1cc(C)c(N(C)C(=O)CN(C)C)cc1Nc1nc(Nc2cccc(F)c2C(N)=O)c2cc[nH]c2n1,4.38%,3.09%,3.38%,1.4%,4.78%,-4.87%,-0.94%,2.55%,8.44%,0.19%
NC(=O)c1cc(-c2ccc(F)cc2)cc(-c2ccncc2)c1N,3.68%,1.36%,3.98%,0.77%,0.56%,0.67%,0.41%,3%,3.74%,1.26%
O=C(Nc1n[nH]c2nc(-c3ccco3)ccc12)C1CC1,1.36%,2.25%,2.34%,2.75%,3.02%,1.37%,8.39%,4.66%,6.05%,7.38%
C[C@@H](Oc1cc(-n2cnc3ccc(OCC4CCN(C)CC4)cc32)sc1C(N)=O)c1ccccc1Cl,12.8%,9.02%,38.1%,0.69%,3.44%,7.19%,10.4%,2.55%,6.43%,7.7%
C#Cc1cccc(Nc2ncnc3ccc(OCCCCNCCS(C)(=O)=O)cc23)c1,3.33%,3%,5.51%,-0.65%,-2.02%,1.45%,4.94%,2.64%,7.73%,3.32%
COc1cc(Nc2ncc3c(C)nc(-c4cccc(C(F)(F)F)c4)n3n2)cc(OC)c1OC,2%,3.19%,5.08%,-2%,-3.22%,1.23%,5.15%,6.47%,9.62%,-0.52%
Fc1ccc(-c2ncn(C3CCNCC3)c2-c2ccnc(Oc3ccc(F)c(F)c3)n2)cc1,0.43%,1.91%,4.38%,-2.42%,-1.76%,-3.21%,5.61%,2.5%,2.87%,3.38%
Cc1ccc(C(=O)NC(C)C)cc1-c1ccc(C(=O)NCC2CC2)cc1,-3.85%,-3.04%,-1.11%,-0.94%,-2.57%,-1.72%,-3.38%,-3.25%,-2.4%,-2.08%
CCc1nccc2c1nc(-c1nonc1N)n2CC,2.34%,2%,3.76%,2.07%,1.55%,1.61%,-3.41%,-1.09%,-0.94%,0.87%
NC(=O)c1ccc(Oc2nccc(-c3c(-c4ccc(F)cc4)ncn3C3CCNCC3)n2)cc1,4.37%,4.24%,6.79%,0.24%,2.66%,-2.66%,1.07%,-1.09%,0.46%,-2.59%
CS(=O)(=O)CCNCc1ccc(-c2ccc3ncnc(Nc4ccc(OCc5ccccc5)c(Br)c4)c3c2)o1,-1.77%,2.65%,3.02%,-1.3%,-2.06%,0.41%,1.92%,2.5%,2.92%,3.45%
Cc1ccc(NC(=O)c2ccoc2)cc1-c1ccc(C(=O)NCC2CC2)cc1,-3.72%,1.18%,-0.48%,-0.8%,-1.43%,2%,1.01%,1.96%,1.43%,3.89%
